Reference: PMC11006913
Residue numbers refer to the chain shown, from its start.

Key:
Assay in all cases: PBM; 200 nM protein, PBS
Settings in all cases: dsDNA, one strand shown
[1] = target: HOXA7 (Homo sapiens, UniProt P31268 116-202)
[2] = target: PRRX1 (Homo sapiens, UniProt P54821 80-166, F113S)
[3] = target: HOXB6 (Homo sapiens, UniProt P17509 132-218, K202E)
[4] = target: MSX2 (Homo sapiens, UniProt P35548 130-214)
[5] = target: MSX2 (Homo sapiens, UniProt P35548 130-214, F161Y)
[6] = target: HOXA7 (Homo sapiens, UniProt P31268 116-202, W177C)
HOXA7 (Homo sapiens, UniProt P31268 116-202, W177C), sequence (P31268 116-202 W177C): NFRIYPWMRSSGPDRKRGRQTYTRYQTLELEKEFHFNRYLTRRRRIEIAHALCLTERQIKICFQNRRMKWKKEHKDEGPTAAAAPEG

[7] = target: PRRX1 (Homo sapiens, UniProt P54821 80-166)
PRRX1 (Homo sapiens, UniProt P54821 80-166), sequence (P54821 80-166): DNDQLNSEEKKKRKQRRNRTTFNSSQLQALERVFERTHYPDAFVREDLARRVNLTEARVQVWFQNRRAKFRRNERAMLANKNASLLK

[8] = target: ALX4 (Homo sapiens, UniProt Q9H161 200-286)
ALX4, sequence (Q9H161 200-286): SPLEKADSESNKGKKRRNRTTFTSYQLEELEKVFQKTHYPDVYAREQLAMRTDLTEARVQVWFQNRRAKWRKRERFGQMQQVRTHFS

[9] = target: HOXA2 (Homo sapiens, UniProt O43364 129-215, R185T)
HOXA2 (Homo sapiens, UniProt O43364 129-215, R185T), sequence (O43364 129-215 R185T): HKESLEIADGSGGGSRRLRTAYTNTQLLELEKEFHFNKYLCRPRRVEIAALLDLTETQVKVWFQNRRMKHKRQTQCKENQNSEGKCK

[10] = target: HOXA4 (Homo sapiens, UniProt Q00056 201-287, R217L)
HOXA4 (Homo sapiens, UniProt Q00056 201-287, R217L), sequence (Q00056 201-287 R217L): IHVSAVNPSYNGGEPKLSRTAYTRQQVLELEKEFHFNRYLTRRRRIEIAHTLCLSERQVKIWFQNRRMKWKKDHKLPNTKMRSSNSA

[11] = target: T1, PAX4 (Homo sapiens, UniProt O43316 9-242, R200Q)
T1 sequence: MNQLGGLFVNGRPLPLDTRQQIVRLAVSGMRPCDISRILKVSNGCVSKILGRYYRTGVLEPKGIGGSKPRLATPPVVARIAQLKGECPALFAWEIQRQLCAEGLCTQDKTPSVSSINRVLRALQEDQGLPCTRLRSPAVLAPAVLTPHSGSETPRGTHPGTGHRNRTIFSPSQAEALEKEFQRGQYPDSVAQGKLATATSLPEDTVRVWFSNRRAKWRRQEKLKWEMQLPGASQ

[12] = target: HOXA4 (Homo sapiens, UniProt Q00056 201-287, W262F)
HOXA4 (Homo sapiens, UniProt Q00056 201-287, W262F), sequence (Q00056 201-287 W262F): as the sequence (Q00056 201-287 R217L) above, with L17R, W62F counted along it

[13] = target: HOXA2 (Homo sapiens, UniProt O43364 129-215, R185K)
HOXA2 (Homo sapiens, UniProt O43364 129-215, R185K), sequence (O43364 129-215 R185K): as the sequence (O43364 129-215 R185T) above, with T57K counted along it

[14] = target: T2, VENTX (Homo sapiens, UniProt O95231 78-163, R121Q)
T2 sequence: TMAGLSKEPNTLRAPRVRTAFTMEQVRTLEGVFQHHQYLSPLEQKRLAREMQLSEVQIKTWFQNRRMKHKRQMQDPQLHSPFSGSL

[15] = target: T3, VENTX (Homo sapiens, UniProt O95231 78-163, Y115F)
T3 sequence: T2 sequence with Y38F, Q44R

[16] = target: VAX1 (Homo sapiens, UniProt Q5SQQ9 86-172, T142I)
VAX1 (Homo sapiens, UniProt Q5SQQ9 86-172, T142I), sequence (Q5SQQ9 86-172 T142I): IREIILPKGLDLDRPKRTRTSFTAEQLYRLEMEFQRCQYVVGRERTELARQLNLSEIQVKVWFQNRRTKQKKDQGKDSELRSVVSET

[17] = target: VAX1 (Homo sapiens, UniProt Q5SQQ9 86-172, K157R)
VAX1 (Homo sapiens, UniProt Q5SQQ9 86-172, K157R), sequence (Q5SQQ9 86-172 K157R): as the sequence (Q5SQQ9 86-172 T142I) above, with I57T, K72R counted along it

MSX2 (Homo sapiens, UniProt P35548 130-214), sequence (P35548 130-214): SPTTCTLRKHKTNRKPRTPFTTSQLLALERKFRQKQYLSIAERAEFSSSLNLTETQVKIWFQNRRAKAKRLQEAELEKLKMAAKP
MSX2 (Homo sapiens, UniProt P35548 130-214, F161Y), sequence (P35548 130-214 F161Y): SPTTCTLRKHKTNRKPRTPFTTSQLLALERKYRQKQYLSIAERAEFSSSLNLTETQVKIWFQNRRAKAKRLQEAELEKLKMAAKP
PRRX1 (Homo sapiens, UniProt P54821 80-166, F113S), sequence (P54821 80-166 F113S): as the sequence (P54821 80-166) above, with F34S counted along it
HOXA7 (Homo sapiens, UniProt P31268 116-202), sequence (P31268 116-202): as the sequence (P31268 116-202 W177C) above, with C62W counted along it
HOXB6, sequence (P17509 132-218 K202E): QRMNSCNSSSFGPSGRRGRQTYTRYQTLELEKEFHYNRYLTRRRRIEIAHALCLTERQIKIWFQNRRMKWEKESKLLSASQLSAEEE

## GACAATTA
[1]
  binding signal: 11.2 upbm affinity estimate (log intensity, higher = more binding, comparable within an allelic series)
[2]
  binding signal: 11 upbm affinity estimate (log intensity, higher = more binding, comparable within an allelic series)
[3]
  binding signal: 9.96 upbm affinity estimate (log intensity, higher = more binding, comparable within an allelic series)
[4]
  binding signal: 13.8 upbm affinity estimate (log intensity, higher = more binding, comparable within an allelic series)
[5]
  binding signal: 13.4 upbm affinity estimate (log intensity, higher = more binding, comparable within an allelic series)
[6]
  binding signal: 8.85 upbm affinity estimate (log intensity, higher = more binding, comparable within an allelic series)
[7]
  binding signal: 13.2 upbm affinity estimate (log intensity, higher = more binding, comparable within an allelic series)

## AATTAACT
[1]
  binding signal: 11.2 upbm affinity estimate (log intensity, higher = more binding, comparable within an allelic series)
[8]
  binding signal: 13.9 upbm affinity estimate (log intensity, higher = more binding, comparable within an allelic series)
[2]
  binding signal: 11.2 upbm affinity estimate (log intensity, higher = more binding, comparable within an allelic series)
[3]
  binding signal: 9.99 upbm affinity estimate (log intensity, higher = more binding, comparable within an allelic series)
[9]
  binding signal: 12.5 upbm affinity estimate (log intensity, higher = more binding, comparable within an allelic series)
[10]
  binding signal: 12.1 upbm affinity estimate (log intensity, higher = more binding, comparable within an allelic series)
[11]
  binding signal: 12.1 upbm affinity estimate (log intensity, higher = more binding, comparable within an allelic series)
[4]
  binding signal: 13.5 upbm affinity estimate (log intensity, higher = more binding, comparable within an allelic series)
[5]
  binding signal: 13.1 upbm affinity estimate (log intensity, higher = more binding, comparable within an allelic series)
[6]
  binding signal: 8.89 upbm affinity estimate (log intensity, higher = more binding, comparable within an allelic series)
[12]
  binding signal: 11.5 upbm affinity estimate (log intensity, higher = more binding, comparable within an allelic series)
[7]
  binding signal: 13.3 upbm affinity estimate (log intensity, higher = more binding, comparable within an allelic series)

## GAGGGGGC
[9]
  binding signal: 7.01 upbm affinity estimate (log intensity, higher = more binding, comparable within an allelic series)
[13]
  binding signal: 10.1 upbm affinity estimate (log intensity, higher = more binding, comparable within an allelic series)

## AATTAAGT
[8]
  binding signal: 13.9 upbm affinity estimate (log intensity, higher = more binding, comparable within an allelic series)
[2]
  binding signal: 11.2 upbm affinity estimate (log intensity, higher = more binding, comparable within an allelic series)
[9]
  binding signal: 12.1 upbm affinity estimate (log intensity, higher = more binding, comparable within an allelic series)
[11]
  binding signal: 11.9 upbm affinity estimate (log intensity, higher = more binding, comparable within an allelic series)
[13]
  binding signal: 12.8 upbm affinity estimate (log intensity, higher = more binding, comparable within an allelic series)
[4]
  binding signal: 13.3 upbm affinity estimate (log intensity, higher = more binding, comparable within an allelic series)
[5]
  binding signal: 12.9 upbm affinity estimate (log intensity, higher = more binding, comparable within an allelic series)
[12]
  binding signal: 11.4 upbm affinity estimate (log intensity, higher = more binding, comparable within an allelic series)
[7]
  binding signal: 13.3 upbm affinity estimate (log intensity, higher = more binding, comparable within an allelic series)

## CAATTAGG
[14]
  binding signal: 12 upbm affinity estimate (log intensity, higher = more binding, comparable within an allelic series)
[15]
  binding signal: 11.7 upbm affinity estimate (log intensity, higher = more binding, comparable within an allelic series)
[9]
  binding signal: 12.9 upbm affinity estimate (log intensity, higher = more binding, comparable within an allelic series)
[13]
  binding signal: 13 upbm affinity estimate (log intensity, higher = more binding, comparable within an allelic series)
[4]
  binding signal: 13.8 upbm affinity estimate (log intensity, higher = more binding, comparable within an allelic series)
[5]
  binding signal: 13.4 upbm affinity estimate (log intensity, higher = more binding, comparable within an allelic series)
[16]
  binding signal: 12.8 upbm affinity estimate (log intensity, higher = more binding, comparable within an allelic series)
[17]
  binding signal: 12.7 upbm affinity estimate (log intensity, higher = more binding, comparable within an allelic series)

## TAATTGGA
[14]
  binding signal: 11.7 upbm affinity estimate (log intensity, higher = more binding, comparable within an allelic series)
[8]
  binding signal: 14 upbm affinity estimate (log intensity, higher = more binding, comparable within an allelic series)
[2]
  binding signal: 11.4 upbm affinity estimate (log intensity, higher = more binding, comparable within an allelic series)
[9]
  binding signal: 12.5 upbm affinity estimate (log intensity, higher = more binding, comparable within an allelic series)
[11]
  binding signal: 12 upbm affinity estimate (log intensity, higher = more binding, comparable within an allelic series)
[4]
  binding signal: 14 upbm affinity estimate (log intensity, higher = more binding, comparable within an allelic series)
[5]
  binding signal: 13.6 upbm affinity estimate (log intensity, higher = more binding, comparable within an allelic series)
[7]
  binding signal: 13.4 upbm affinity estimate (log intensity, higher = more binding, comparable within an allelic series)

## CAATTAGA
[14]
  binding signal: 11.8 upbm affinity estimate (log intensity, higher = more binding, comparable within an allelic series)
[8]
  binding signal: 13.8 upbm affinity estimate (log intensity, higher = more binding, comparable within an allelic series)
[2]
  binding signal: 10.9 upbm affinity estimate (log intensity, higher = more binding, comparable within an allelic series)
[9]
  binding signal: 12.5 upbm affinity estimate (log intensity, higher = more binding, comparable within an allelic series)
[4]
  binding signal: 13.8 upbm affinity estimate (log intensity, higher = more binding, comparable within an allelic series)
[5]
  binding signal: 13.4 upbm affinity estimate (log intensity, higher = more binding, comparable within an allelic series)
[16]
  binding signal: 12.2 upbm affinity estimate (log intensity, higher = more binding, comparable within an allelic series)
[7]
  binding signal: 13.2 upbm affinity estimate (log intensity, higher = more binding, comparable within an allelic series)
[17]
  binding signal: 12.3 upbm affinity estimate (log intensity, higher = more binding, comparable within an allelic series)

## AACTAATT
[8]
  binding signal: 13.7 upbm affinity estimate (log intensity, higher = more binding, comparable within an allelic series)
[2]
  binding signal: 11.1 upbm affinity estimate (log intensity, higher = more binding, comparable within an allelic series)
[4]
  binding signal: 13.3 upbm affinity estimate (log intensity, higher = more binding, comparable within an allelic series)
[5]
  binding signal: 12.9 upbm affinity estimate (log intensity, higher = more binding, comparable within an allelic series)
[7]
  binding signal: 13.3 upbm affinity estimate (log intensity, higher = more binding, comparable within an allelic series)

## CAATTACA
[2]
  binding signal: 10.9 upbm affinity estimate (log intensity, higher = more binding, comparable within an allelic series)
[3]
  binding signal: 9.87 upbm affinity estimate (log intensity, higher = more binding, comparable within an allelic series)
[4]
  binding signal: 13.7 upbm affinity estimate (log intensity, higher = more binding, comparable within an allelic series)
[5]
  binding signal: 13.3 upbm affinity estimate (log intensity, higher = more binding, comparable within an allelic series)
[7]
  binding signal: 13.2 upbm affinity estimate (log intensity, higher = more binding, comparable within an allelic series)

## AATTAAGG
[8]
  binding signal: 13.6 upbm affinity estimate (log intensity, higher = more binding, comparable within an allelic series)

## GAGCTGGC
[1]
  binding signal: 8.29 upbm affinity estimate (log intensity, higher = more binding, comparable within an allelic series)
[6]
  binding signal: 8.35 upbm affinity estimate (log intensity, higher = more binding, comparable within an allelic series)
